In experiment [1] the test system is MKL-1. Description: qHTS assay to identify novel small-molecules to repurpose for Merkel cell carcinoma treatment (AID 1296009). Note: nearly all actives have a fitted effect of over 60% in size. The settings on record: MCC and control cell lines, CellTiter-Glo viability, 72 h; series mostly up to 46 µM. In outline:
(§1)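 Cells exposed to NPC (8-point) and MIPE (11-point) compound dilutions for 72 hr at 37 degree celsius; viability read by CellTiter-Glo luminescence, normalized to no-cell and DMSO in-plate controls.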
(In qHTS, concentration-response curves come from the screen itself.)

Experiment [2] relates to MKL-2. The description is as above. The settings on record: MCC and control cell lines, CellTiter-Glo viability, 72 h; series mostly up to 46 µM. In outline:
as §1
(Cellular ATP, detected with luciferase, serves as a proxy for viable cell number.)

The subject of experiment [3] is UISO. The experiment is described as above. The settings on record: MCC and control cell lines, CellTiter-Glo viability, 72 h; series mostly up to 46 µM. In outline:
as §1

Experiment [4] concerns WaGa. Described as above. Conditions: MCC and control cell lines, CellTiter-Glo viability, 72 h; series mostly up to 46 µM. The procedure, abridged: as §1
Experiment [5] relates to C33A. Put plainly: Primary qHTS to identify gynecologic anti-cancer compounds using libraries of approved drugs and bioactive compounds (AID 1345084). Note: nearly all actives have a fitted effect of over 55% in size. Conditions: Gynecologic cancer cell panel viability, ATPlite luminescence, 48 h; series mostly up to 57.5 µM. In outline: (§2)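 Cell viability after 48 h drug treatment, ATPlite luminescence readout; five doses.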
Experiment [6] concerns CAOV3. The description is as above. Conditions: Gynecologic cancer cell panel viability, ATPlite luminescence, 48 h; series mostly up to 57.5 µM. The procedure, abridged:
as §2

The subject of experiment [7] is CASKI. The description is as above. The settings on record: Gynecologic cancer cell panel viability, ATPlite luminescence, 48 h; series mostly up to 57.5 µM. The procedure, abridged: as §2
Experiment [8] concerns Es-2. Described as above. The settings on record: Gynecologic cancer cell panel viability, ATPlite luminescence, 48 h; series mostly up to 57.5 µM. The procedure, abridged: as §2
Experiment [9] has as its system HeLa. Described as above. Conditions: Gynecologic cancer cell panel viability, ATPlite luminescence, 48 h; series mostly up to 57.5 µM. The procedure, abridged:
as §2

Experiment [10] relates to Hek293T. The description is as above. Conditions: Gynecologic cancer cell panel viability, ATPlite luminescence, 48 h, control line for the selectivity index; series mostly up to 57.5 µM. In outline: as §2
Experiment [11] relates to JEG-3. The description is as above. Conditions: Gynecologic cancer cell panel viability, ATPlite luminescence, 48 h; series mostly up to 57.5 µM. The procedure, abridged:
as §2

Experiment [12] has as its system OV90. The experiment is described as above. Conditions: Gynecologic cancer cell panel viability, ATPlite luminescence, 48 h; series mostly up to 57.5 µM. In outline: as §2
For experiment [13], the system named is PA-1. Described as above. The settings on record: Gynecologic cancer cell panel viability, ATPlite luminescence, 48 h; series mostly up to 57.5 µM. In outline:
as §2

Experiment [14] concerns SKOV3. Described as above. Conditions: Gynecologic cancer cell panel viability, ATPlite luminescence, 48 h; series mostly up to 57.5 µM. In outline:
as §2

Experiment [15] deals with Tov-21-G. The description is as above. Conditions: Gynecologic cancer cell panel viability, ATPlite luminescence, 48 h; series mostly up to 57.5 µM. The procedure, abridged: as §2
The subject of experiment [16] is Tov112D. The experiment is described as above. Conditions: Gynecologic cancer cell panel viability, ATPlite luminescence, 48 h; series mostly up to 57.5 µM. The procedure, abridged: as §2
Experiment [17] is described as follows: Drug repurposing screens with cells derived from glioblastoma tumor samples (AID 1345199). Note: nearly all actives have a fitted effect of over 40% in size. Note: potency is the fitted concentration of half-maximal effect. The settings on record: GBM patient neurospheres viability, ATP luminescence, 48 h. In outline:
(§3)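 Four patient lines of CD133+ GBM neurospheres were screened at several concentrations; hits were retested in those lines plus three slower-growing GBM lines, using 48-hour treatment and ATP-based viability.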

For experiment [18], the system named is astro. Described as above. The settings on record: viability, ATP luminescence, 48 h; series mostly up to 45.9 µM. The procedure, abridged: as §3
In experiment [19] the test system is NIH3T3. Put plainly: qHTS assay to identify novel small-molecules to repurpose for Merkel cell carcinoma treatment (AID 1296009). Note: nearly all actives have a fitted effect of over 60% in size. Conditions: MCC and control cell lines, CellTiter-Glo viability, 72 h; at 44.8 µM (top of the series) unless noted. In outline:
as §1

[20] abbreviates: at 20 µM (top of the series), tumour line C.
Where [21] appears, read: at 21.2 µM (top of the series), tumour line B.
The mark [22] stands for this setting: at 21.2 µM (top of the series), tumour line D.
[23] abbreviates: at 45.9 µM (top of the series), tumour line B.
The mark [24] stands for this setting: at 45.9 µM (top of the series), tumour line D.
Where [25] appears, read: at 46.1 µM (top of the series), tumour line C.

Records with an inconclusive call do not appear. Unmarked numbers belong to inactive results. Calls of active or inactive are those of the source. Calls come from the whole dose curve; as a rule, active = well fitted curve in the direction sought with a large enough effect; inconclusive = small, poorly fitted or top-dose-only effect, or another doubt; inactive = no such curve, though single readings can be large; an effect the other way counts as inactive or inconclusive.
% is set by controls: 0 for no effect and ±100 for the full control effect.

With `COC(=O)C1=C(C)NC(C)=C(C(=O)OC(C)C)C1c1cccc2nonc12` (stereo unspecified), the Potency entry in experiment [1], in [2], in experiment [3], in [4], in experiment [5] and in experiment [6] was “inactive” in each case. The Potency result in experiment [7], in [8], in experiment [9], in [10], in experiment [11] and in [12] was “inactive” in each case. In addition, the Potency result in experiment [13], in experiment [14], in experiment [15], in experiment [16] and in experiment [18] was “inactive” in each case. Also, the activity, negative = cell killing was -16.7% in experiment [17] (setting [20]), -11.5% in experiment [17] (setting [21]) and -1.17% in [17] (setting [22]).
As for `C=CCc1cc(OC)c(O)c(C(=O)NCCO)c1`, the Potency entry in experiment [1], in experiment [2], in experiment [3], in experiment [4], in [5] and in experiment [6] was “inactive” each time. For the same molecule, the Potency entry in [7], in experiment [8], in [9], in experiment [10], in experiment [11] and in experiment [12] was “inactive” throughout. Further, the Potency entry in experiment [13], in experiment [14], in [15], in experiment [16] and in experiment [18] was “inactive” each time. Also, the activity, negative = cell killing in [17] (setting [23]) is -18.2%; in [17] (setting [24]) it was -1.66%; in experiment [17] (setting [25]), 2.37%.
For `O=C(CS(=O)Cc1ccco1)NCC=CCOc1cc(CN2CCCCC2)ccn1` (stereo unspecified), the Potency result in experiment [1], in experiment [2], in [3], in experiment [4] and in [18] was “inactive” in each case. Moreover, the molecule was called inactive in experiment [19]. Besides, the activity, negative = cell killing in experiment [17] (setting [23]) is -14.1%; in experiment [17] (setting [24]) it was -2.16%; in experiment [17] (setting [25]) it was -28%. Further, the Potency in experiment [17] (tumour line A) is 25.1 µM (active).
For the molecule `O=c1cc(N2CCOCC2)oc2c(-c3ccccc3)cccc12`, the Potency entry in [1], in experiment [2], in [3] and in [4] was “inactive” each time.
Take `CC1Cc2ccccc2N1NC(=O)c1ccc(Cl)c(S(N)(=O)=O)c1` (stereo unspecified): the Potency entry in experiment [1], in [2], in [3], in [4], in experiment [5] and in [6] was “inactive” each time. Further, the Potency result in experiment [7], in experiment [8], in experiment [9], in [10], in [11] and in experiment [12] was “inactive” in each case. The Potency result in [13], in experiment [14], in experiment [15], in experiment [16] and in experiment [18] was “inactive” in each case. Moreover, the activity, negative = cell killing was 27.9% in [17] (setting [20]); -2.89% in experiment [17] (setting [21]); 1.12% in experiment [17] (setting [22]); 9.62% in [17] (setting [23]); -0.642% in experiment [17] (setting [24]); 0.368% in [17] (setting [25]).
Regarding `Nc1cc(C(Cl)=C(Cl)Cl)c(S(N)(=O)=O)cc1S(N)(=O)=O`, the Potency entry in experiment [1], in experiment [2], in experiment [3], in [4], in experiment [5] and in [6] was “inactive” each time. Also, the Potency entry in [7], in experiment [8], in experiment [9], in experiment [10], in [11] and in [12] was “inactive” in each case. Also, the Potency entry in experiment [13], in experiment [14], in [15], in [16] and in [18] was “inactive” in each case. For the same molecule, the activity, negative = cell killing was -2.9% in experiment [17] (setting [20]); -5.37% in experiment [17] (setting [21]); -20.2% in [17] (setting [22]); -22% in experiment [17] (at 21.3 µM (top of the series), tumour line A); -15.5% in experiment [17] (setting [23]); 2.04% in experiment [17] (setting [24]). The activity, negative = cell killing in experiment [17] (setting [25]) is 10.7%.

(Values after PubChem BioAssay (NCATS).)
